# TGFb SMAD3 inh: TGF-b pathway inhibition; HepG2 CAGA-GFP TGF-b/SMAD3 reporter, GFP fluorescence, 18 h; TGF-beta stimulated, 500 pg/mL final; AID 588855; Potency, µM (top dose mostly 46.1 µM), for the others: at the highest dose activity, negative = inhibition, actives largely listed as inhibitors; 410,000 tested, 1.2% active; further: potency means the concentration at half of the fitted maximal effect; on the % scale 0 is the no-effect control and ±100 the full control effect; nearly all actives have a fitted effect of over 65% in size
#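 First, reporter cells (HEPG2 CAGA-GFP) rested 2 h at 37 degrees C. Next, compounds were pinned in and TGF-beta added to 500 pg/mL final. After 18 h, GFP was imaged per cell and summed per well.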
# HepG2 viability: HepG2 cytotoxicity, counter-screen for TGF-b inhibitors; Potency, µM (series often up to 46.1 µM), for inactives: at the highest dose activity change, negative = cytotoxicity, most hits filed as cytotoxic; HepG2 CAGA-GFP viability, ATP luminescence, 18 h; 410,000 tested, 0.76% active; further: potency means the concentration at half of the fitted maximal effect
#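 CellTiter-Glo luminescence gave cytotoxicity after 18 hours at 37 degrees C. The cells were HepG2 CAGA-GFP in 1% FBS DMEM, stimulated with 500 pg/mL TGF-beta after compound addition. %Activity was normalised to no-cell wells (complete cell-killing) and DMSO (no toxicity), and curves were fitted and classified.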
# TDP1 cell noCPT: qHTS for Inhibitors of human tyrosyl-DNA phosphodiesterase 1 (TDP1): qHTS in cells in absence of CPT; DT40 Tdp1-/- hTDP1 cells, no CPT, ATP luminescence, 48 h; Potency, µM (series often up to 46.2 µM), for the others: top-dose activity change, negative = growth inhibition, actives largely listed as inhibitors; 420,000 tested, 15% active; further: potency means the concentration at half of the fitted maximal effect; on the % scale 0 is the no-effect control and ±100 the full control effect; nearly all actives have a fitted effect of over 55% in size
#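 Seeded 400 DT40-hTDP1 cells/well (vehicle DMSO, no 20 nM CPT); pinned compounds; ≥48 hr at 37 °C; CellTiter-Glo luminescence as viability measure.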
# TDP1 inh: TDP1 (human) enzyme inhibition. Q9NUW8. recombinant TDP1, AlphaScreen DNA substrate cleavage. Potency, µM (highest dose often 130 µM), inactives show at the highest dose activity change, negative = inhibition, hits mostly inhibitors. 350,000 tested, 0.28% active. AID 485290; further: potency means the concentration at half of the fitted maximal effect; on the % scale 0 is the no-effect control and ±100 the full control effect; nearly all actives have a fitted effect of over 40% in size
# Target sequence (Q9NUW8 whole entry, looked up): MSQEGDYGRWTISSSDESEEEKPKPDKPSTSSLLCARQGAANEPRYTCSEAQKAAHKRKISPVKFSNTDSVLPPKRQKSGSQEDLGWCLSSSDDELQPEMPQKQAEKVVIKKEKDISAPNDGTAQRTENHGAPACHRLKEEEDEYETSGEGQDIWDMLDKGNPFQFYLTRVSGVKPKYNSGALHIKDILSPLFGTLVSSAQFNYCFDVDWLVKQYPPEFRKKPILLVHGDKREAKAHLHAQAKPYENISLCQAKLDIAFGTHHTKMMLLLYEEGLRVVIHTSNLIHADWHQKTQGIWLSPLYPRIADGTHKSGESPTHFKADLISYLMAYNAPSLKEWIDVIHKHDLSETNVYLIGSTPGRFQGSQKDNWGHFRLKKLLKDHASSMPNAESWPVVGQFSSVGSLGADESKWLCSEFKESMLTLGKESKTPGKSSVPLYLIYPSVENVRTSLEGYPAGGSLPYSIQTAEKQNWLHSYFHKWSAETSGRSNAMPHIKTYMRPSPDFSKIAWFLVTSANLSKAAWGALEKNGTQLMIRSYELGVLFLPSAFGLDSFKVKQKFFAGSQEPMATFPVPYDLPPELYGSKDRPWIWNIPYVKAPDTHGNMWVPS
#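 Enzyme-compound mixtures sat 15 min at room temperature, followed by a 5 min reaction with 15 nM final substrate and 10 min with AlphaScreen beads. Recombinant human Tdp1 was used at 1 nM final.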
# IL-1B inflam inh: inflammasome signaling inhibition, IL-1 beta readout. activity change, % at 57.5 µM. 360,000 tested, 4.7% active. THP-1 LPS/ATP IL-1B secretion, AlphaLISA, 16 h; hits give low values. AID 743279; in the data active means activity change below about -50%; inconclusive means mostly about -30% to -49%; further: on the % scale 0 is the no-effect control and ±100 the full control effect
#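 THP-1 cells pretreated 1 hr with compounds (up to 57.5 uM final), then stimulated with LPS (250 ng/mL final) plus ATP (1.25 mM final); secreted IL-1B measured by AlphaLISA after 16 hr, decreased signal indicating inhibition.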
# DT40 TDP1 CPT: DT40-hTDP1 cell growth loss with CPT | chicken DT40 Tdp1-/-;hTDP1 cells + 20 nM CPT, ATP luminescence, 48 h | Potency, µM (series often up to 46.2 µM), for the others: at the top dose activity change, negative = growth inhibition, usual class: inhibitors | 420,000 tested, 12% active; further: potency means the concentration at half of the fitted maximal effect; on the % scale 0 is the no-effect control and ±100 the full control effect; nearly all actives have a fitted effect of over 55% in size
#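 Chicken DT40 Tdp1-/- cells stably complemented with human TDP1 were seeded at 400 cells/well in medium containing 20 nM camptothecin, exposed to pin-transferred compounds, and grown at 37 °C for at least 48 hr. Viability was read as ATP luminescence.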
# An asterisk follows results filed as active; ? = inconclusive; / = no result shown; [ ] = another dose, or the depositor's remark. In the library only some 18% were active in any assay of this set; here they are far more common. Unless noted, the call rests on the fitted dose curve; in most records, active means well fitted curve in the direction sought with a large enough effect; inconclusive means small, poorly fitted or top-dose-only effect, or another doubt; inactive means no such curve, though single readings can be large; an effect the other way counts as inactive or inconclusive.
SMILES,TGFb SMAD3 inh,HepG2 viability,TDP1 cell noCPT,TDP1 inh,IL-1B inflam inh,DT40 TDP1 CPT
NS(=O)(=O)c1ccc(CCNC(=O)Cc2ccccc2[N+](=O)[O-])cc1,3.5%,-4.3%,-10.1%,-2.4%,30.1,-9.5%
O=C(NCc1nc2ccccc2[nH]1)C1=C[C@@H](c2csc3ccccc23)C[C@@H](OCc2ccc(CO)cc2)O1,?,0.1%,20.6µM*,6.4%,0.0,?
COc1cccc(-c2cnc3c(NC=O)cc(-c4ccc(N5CCN(C)CC5)cc4)cn23)c1,?,-39.6%,?,/,74.9,16.4µM*
COc1ccc(NC(=O)C2CCCN(C(=O)c3cnn(-c4ccccc4)c3-n3cccc3)C2)cc1 (centres undefined),?,-20.7%,10.3µM*,0.0%,/,?
CCCCc1ccc(NC(=S)NCc2cccc(OC)c2)cc1,?,-16.7%,?,5.4%,-79.3*,?
CN(C)S(=O)(=O)c1ccc2c(c1)nc(CCC(=O)NCCc1ccc(Cl)cc1)n2C,0.0%,-7.2%,-0.5%,/,22.5,?
O=C(N/N=C/c1ccccc1O)C1CC(=O)N(c2ccc(Cl)cc2)C1 (centres undefined),-27.6%,-12.7%,3.66µM*,0.6%,178.5,7.31µM*
COc1ccc2cc(-c3ccsc3)ncc2c1,?,-15.1%,?,1.0%,56.3,-29.2%
CC(C)(C)c1ccc(CNc2ccc([N+](=O)[O-])cn2)cc1,0.0%,-41.3%,23.1µM*,0.0%,-14.9,?
Cc1c(NC(=O)/C(C#N)=C/c2ccc(-c3ccccc3Cl)o2)c(=O)n(-c2ccccc2)n1C,-18.6%,-15.8%,29.1µM*,8.2%,-73.0*,?
CCCCN(C=O)c1c(CC)nc2ccc(C(=O)N(C)Cc3ccco3)cn12,0.4%,-2.0%,-20.0%,/,29.4,-10.1%
CCCSc1nnc(Sc2nnnn2-c2ccccc2)s1,?,-35.4%,2.91µM*,4.8%,-62.1*,4.61µM*
Cc1ccccc1-c1nc(S(=O)(=O)c2ccc(Cl)cc2)c(NCCN2CCOCC2)o1,-21.6%,-21.8%,?,7.8%,-51.5*,?
Oc1c(N=Nc2ccccn2)ccc2ccccc12,6.31µM*,-43.6%,1.64µM*,15.5%,-53.8*,1.46µM*
Brc1c(OCCOCCn2cncn2)ccc2ccccc12,?,-16.0%,25.9µM*,5.6%,-2.2,?
CC[C@@H]1C=C(C(=O)O)[C@H](c2ccc(Cl)cc2)N1S(=O)(=O)c1ccc(C)cc1,-12.8%,9.4%,-6.9%,1.7%,20.7,4.9%
COc1ccc(-n2nc(C(=O)NCc3ccco3)c3c4ccccc4n(C)c3c2=O)cc1Cl,-2.7%,7.9%,10.3µM*,-1.1%,44.3,?
O=C(O)C1C2C=CC(C2)C1C(=O)NCc1ccc(Cl)c(Cl)c1 (centres undefined),-14.6%,-0.7%,-4.0%,-8.5%,25.8,14.6µM*
CCOC(=O)C1=C[C@@H](C(C)(C)C)N(S(=O)(=O)c2ccc(C)cc2)[C@H]1c1cccc2ccccc12,?,-7.6%,?,/,6.5,?
Cc1cc(=O)n2nc(N3CCC(C(=O)NCc4cccc(Cl)c4)CC3)sc2n1,1.4%,-1.2%,2.7%,1.6%,-20.5,?
CC(/C=N/NC(=O)c1ccco1)=C\c1ccccc1,25.5%,1.8%,-25.8%,3.5%,-7.6,-19.5%
COc1cc(OC)c2c(c1)C(=O)OC2,9.4%,14.6%,7.1%,0.0%,-0.4,-1.8%
CCOC(=O)CN(C)C(=O)c1cnn(-c2ncc3c(n2)-c2ccccc2CCC3)c1C,/,/,?,/,/,3.8%[9.04 µM]
CC[C@@H]1C(=O)[C@H](Cc2ccccc2)[C@H]2CCCC(=O)N3CC[C@@H]1[C@@H]23,-0.3%,4.0%,?,/,10.1,-5.4%
CCc1ccc(/C=C2/Sc3ccccc3N(CC(=O)NCC3CCCO3)C2=O)cc1 (centres undefined),1.5%,-4.4%,?,3.8%,-6.0,?
SMILES,TGFb SMAD3 inh,HepG2 viability,TDP1 cell noCPT,TDP1 inh,IL-1B inflam inh,DT40 TDP1 CPT
CCOC(=O)C1=C(C)NC(C)=C(C(=O)OCC)C1c1ccccc1C=CC(=O)OC(C)(C)C,/,/,/,0.0%,/,/
CCCCCCn1c(=O)n2n(c1=O)C[C@]1(OC(=O)NCc3ccco3)CN(S(=O)(=O)c3ccc(C)cc3)C[C@]1(O)C2,-6.9%,-12.9%,25.9µM*,/,-0.5,?
O=C(O)/C=C/C(=O)N1Cc2cc3ccccc3nc2C1,-0.8%,-15.1%,-5.0%,35.5µM*,11.3,-0.2%
COc1cccc(C(NC(C)=O)c2nc(-c3ccc(F)cc3OC)cs2)c1 (centres undefined),32.8%,-9.4%,?,/,4.3,?
CCc1cccc(C)c1Nc1c(-c2cccc(O)c2)nc2sccn12,?,-27.5%,16.4µM*,11.8%,/,14.6µM*
O=[N+]([O-])c1ccc(CSc2ccc(S(=O)(=O)N3CCCCCC3)cn2)cc1,?,0.7%,16.4µM*,-1.5%,-8.5,23.1µM*
O=C(NCCCN1CCCC1=O)c1cc(-c2ccc3c(c2)OCO3)nc2ccccc12,-9.7%,26.0%,?,2.7%,11.9,16.4µM*
Oc1ccc(/C=N/NC(=S)N/N=C/c2ccc(O)cc2)cc1,-26.6%,-23.5%,?,1.2%,0.9,?
CCOc1ccc(CNS(=O)(=O)c2ccc3c(c2)CC(C)N3C(C)=O)cc1OC (centres undefined),-16.7%,-1.9%,11.6µM*,1.2%,/,13µM*
CCOC(=O)c1cc2c(=O)n3ccccc3nc2n(CCCOC)c1=NC(=O)c1c(-c2c(F)cccc2Cl)noc1C,4.8%,-18.5%,?,5.9%,/,-36.6%
CCn1cc(-c2ccccc2)c(C(=O)O)c1-c1ccc(OC)cc1,-5.5%,-0.9%,-22.1%,0.3%,14.9,0.7%
COc1ccc(Nc2c3c(nc4ccc(NC(=O)c5ccc(F)cc5)cc24)CCCC3)cc1OC,?,-95.4%,?,9.0%,/,?
Cc1nc(C)c(-c2csc(Nc3ccc(O)cc3C)n2)s1,-0.9%,2.0%,5.8µM*,/,-5.6,16.4µM*

# Compound activity from PubChem BioAssay.
